# In PubChem BioAssay (Tox21):
# Values without a mark were called inactive. Records with an inconclusive call do not appear. Entries that show only a call come without a potency. Calls of active or inactive are those of the source. Unless noted, calls come from the whole dose curve; as a rule, active = well fitted curve in the direction sought with a large enough effect in the repeat runs; inconclusive = weak or mixed curves; inactive = no such curve, though single readings can be large; an effect the other way counts as inactive or inconclusive.
# Key:
# [1] = qHTS assay for small molecule agonists of the p53 signaling pathway (AID 651631; calls by dose curve; note: potency is the fitted concentration of half-maximal effect; nearly all actives have a fitted effect of over 15% in size)
# Method in brief: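 HCT-116 cells carrying a beta-lactamase reporter under p53 response elements were dosed with compound for 16 h at 37 °C. LiveBLAzer B/G FRET substrate was then added for 2 h at room temperature, and fluorescence intensity was read to detect pathway agonism.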
# [2] = qHTS assay for small molecules that induce genotoxicity in human embryonic kidney cells expressing luciferase-tagged ATAD5 (AID 651632); note: nearly all actives have a fitted effect of over 15% in size; note: potency is the fitted concentration of half-maximal effect
# Method in brief: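 Cells were seeded at 2,000 per well, dosed with compound, and incubated 16 hr at 37C in 5% CO2. Luciferase activity was then quantified after a 30 min room-temperature incubation with Amplite.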
# [3] = qHTS assay for small molecule disruptors of the mitochondrial membrane potential - cell viability (AID 720634; calls by dose curve; note: nearly all actives have a fitted effect of over 20% in size; note: potency is the fitted concentration of half-maximal effect)
# Method in brief: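 Cytotoxicity was measured by ATP quantitation in HepG2 wells that had first been treated with compound for 1 hr and stained with m-MPI dye; CellTiter-Glo incubation was 30 min at room temperature.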
# [4] = qHTS assay to test for compound auto fluorescence at 590 nm (red) in HepG2 cells (AID 720674)
# Method in brief: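 Red autofluorescence (Ex/Em 540/590 nm, Rose Bengal sodium equivalents) was measured in HepG2 cells, 2,000 per well in MEM plus 10% FBS, plated overnight at 37 C. Readings were taken 1 hr after adding 23 nL compound or DMSO, at 37 C and 5% CO2.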
# [5] = qHTS assay to test for compound auto fluorescence at 535 nm (green) in HepG2 cells (AID 720675)
# [6] = qHTS assay to test for compound auto fluorescence at 460 nm (blue) in HEK293 cells (AID 720678)
# Method in brief: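 Intrinsic compound fluorescence is recorded in live HEK293 cultures after overnight incubation at 37C, 5% CO2, using excitation 405 nm and emission 460 nm. Values are referenced to triamterene.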
# [7] = qHTS assay to test for compound auto fluorescence at 590 nm (red) in HEK293 cells (AID 720679)
# Method in brief: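 Red autofluorescence, HEK293 cells: 2,000 cells/well; attach 4-5 hr 37C; add 23 nL cpd or DMSO; incubate o/n 37C 5% CO2; read Ex540/Em590; Rose Bengal sodium reference.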
# [8] = qHTS assay to test for compound auto fluorescence at 535 nm (green) in HEK293 cells (AID 720680)
# [9] = qHTS assay to test for compound auto fluorescence at 460 nm (blue) in HEK293 cell free culture (AID 720681)
# Method in brief: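 Blue fluorescence (Ex 405/Em 460 nm, triamterene-equivalent) was read immediately after pin transfer of compound or DMSO into medium (DMEM, 10% FBS) without cells.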
# [10] = qHTS assay to test for compound auto fluorescence at 535 nm (green) in HEK293 cell free culture (AID 720682)
# Method in brief: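 Green-label autofluorescence (485 nm excitation, 535 nm emission) measured on compound added to cell-free culture medium (DMEM, 10% FBS). Output is expressed relative to fluorescein.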
# [11] = qHTS assay to test for compound auto fluorescence at 590 nm (red) in HEK293 cell free culture (AID 720683)
# Method in brief: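 Red-channel autofluorescence of compounds in culture medium (DMEM, 10% FBS), no cells, measured at 540/590 nm. Rose Bengal sodium is the reference fluorophore for equivalence.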
# [12] = qHTS assay to test for compound auto fluorescence at 590 nm (red) in HepG2 cell free culture (AID 720684)
# Method in brief: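 No cells present: MEM + 10% FBS only. Compound pinned in, red label read (540/590 nm). Activity = fluorescence equivalent to Rose Bengal sodium.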
# [13] = qHTS assay to test for compound auto fluorescence at 460 nm (blue) in HepG2 cell free culture (AID 720685)
# Method in brief: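 Cell-free plates of MEM plus 10% FBS received 23 nL compound or DMSO vehicle; blue-channel (405/460 nm) intensity scored against triamterene as reference fluorophore.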
# [14] = qHTS assay to test for compound auto fluorescence at 535 nm (green) in HepG2 cell free culture (AID 720686)
# [15] = qHTS assay to test for compound auto fluorescence at 460 nm (blue) in HepG2 cells (AID 720687)
# Method in brief: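 Blue-channel autofluorescence (Ex/Em 405/460 nm, triamterene-equivalent) was measured after 1 hr compound exposure at 37 C, 5% CO2. Cells were HepG2, plated overnight at 37 C in MEM plus 10% FBS.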
# [16] = qHTS assay for small molecule agonists of the p53 signaling pathway - cell viability (AID 651633; calls by dose curve; note: nearly all actives have a fitted effect of over 30% in size; note: potency is the fitted concentration of half-maximal effect)
# Method in brief: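 Viability counter-read: CellTiter-Glo luminescence (30 min, room temperature) in the same p53RE-bla plates. These plates had been exposed to compounds for 16 h at 37 C.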
# [17] = qHTS assay for small molecules that induce genotoxicity in human embryonic kidney cells expressing luciferase-tagged ATAD5 - cell viability (AID 651634; calls by dose curve; note: nearly all actives have a fitted effect of over 25% in size; note: potency is the fitted concentration of half-maximal effect)
# Method in brief: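 Cells (HEK293T, luciferase-tagged ATAD5) are seeded at 2,000 per well, dosed with compound or DMSO vehicle, and incubated 15.5 hr at 37C and 5% CO2. CellTiter-Fluor is added for 30 min before fluorescence is measured.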
# [18] = qHTS assay for small molecule disruptors of the mitochondrial membrane potential (AID 720635); note: potency is the fitted concentration of half-maximal effect
# Method in brief: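 Mitochondrial membrane potential tracked with Mito-MPS dye, red aggregates (ex 540/em 590 nm) against green monomers (ex 490/em 535 nm). Compound treatment 1 hr at 37C, dye 30 min in HepG2.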
# [19] = molecular target: Glucocorticoid receptor (Homo sapiens) (UniProt P04150); assay: qHTS assay to identify small molecule agonists of the glucocorticoid receptor (GR) signaling pathway (AID 720691; active = well fitted activation curve with a large enough effect in the signal ratio in the repeat runs, not every such curve was filed as active; the % refers to the signal ratio; note: potency is the fitted concentration of half-maximal effect); settings: GR-bla HeLa, beta-lactamase reporter ratio, 18 h; activation: at 62.4 µM (top of the series)
# Sequence of Glucocorticoid receptor (Homo sapiens) (P04150 whole entry, looked up): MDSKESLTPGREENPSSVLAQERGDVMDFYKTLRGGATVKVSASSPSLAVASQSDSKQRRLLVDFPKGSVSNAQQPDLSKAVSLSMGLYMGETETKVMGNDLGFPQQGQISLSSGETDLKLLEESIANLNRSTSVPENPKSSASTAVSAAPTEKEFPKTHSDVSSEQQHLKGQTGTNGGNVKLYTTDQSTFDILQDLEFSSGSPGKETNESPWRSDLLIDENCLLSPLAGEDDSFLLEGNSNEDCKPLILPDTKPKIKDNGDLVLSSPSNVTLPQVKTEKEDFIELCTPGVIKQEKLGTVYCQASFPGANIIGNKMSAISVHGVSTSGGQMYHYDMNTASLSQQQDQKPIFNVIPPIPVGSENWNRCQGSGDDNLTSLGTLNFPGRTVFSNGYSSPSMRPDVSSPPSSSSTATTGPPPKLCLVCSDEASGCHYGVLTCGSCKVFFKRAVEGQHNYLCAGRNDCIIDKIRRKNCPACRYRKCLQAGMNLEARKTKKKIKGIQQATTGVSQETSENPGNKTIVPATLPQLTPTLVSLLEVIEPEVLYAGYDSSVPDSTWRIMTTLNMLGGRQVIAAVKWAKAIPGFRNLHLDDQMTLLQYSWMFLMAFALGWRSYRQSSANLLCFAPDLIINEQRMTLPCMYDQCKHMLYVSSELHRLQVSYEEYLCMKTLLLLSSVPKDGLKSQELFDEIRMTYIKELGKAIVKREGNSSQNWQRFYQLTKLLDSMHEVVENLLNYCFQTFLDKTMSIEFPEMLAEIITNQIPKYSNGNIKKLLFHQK
# Method in brief: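 Steps: seed GR-bla HeLa cells, incubate 4 h at 37 C/5% CO2; pin-transfer DMSO-dissolved compounds; incubate 18 h at 37 C; add LiveBLAzer B/G FRET substrate; after 2 h at room temperature, measure fluorescence.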
smiles,measurement,setting,value
COc1c(C)c2c(c(O)c1C/C=C(\C)CCC(=O)O)C(=O)OC2,Potency,[1],0.0717 µM (active)
same,Potency,[2],inactive
same,Potency,[3],inactive
same,"fluorescence, relative to Rose Bengal",[4],0.0782% [at 18.6 µM]
same,"fluorescence, % of fluorescein control",[5],0.0327% [at 18.6 µM]
same,"fluorescence, % of triamterene",[6],-0.0265% [at 18.6 µM]
same,"fluorescence, % of fluorescent control",[7],0.167% [at 18.6 µM]
same,"fluorescence, % of fluorescein",[8],-0.0651% [at 18.6 µM]
same,"fluorescence, % of fluorescent control",[9],-0.004% [at 18.6 µM]
same,activity change,[10],-0.148% [at 18.6 µM]
same,"fluorescence, % of fluorescent control",[11],0.195% [at 18.6 µM]
same,"fluorescence, % of Rose Bengal",[12],0.0127% [at 18.6 µM]
same,"fluorescence, % of fluorescent control",[13],0.227% [at 18.6 µM]
same,"fluorescence, % of fluorescein control",[14],-0.0501% [at 18.6 µM]
same,"fluorescence, % of fluorescent control",[15],-0.0404% [at 18.6 µM]
Cc1cc(O)c(C(C)(C)C)cc1Sc1cc(C(C)(C)C)c(O)cc1C,Potency,[2],inactive
same,Potency,[16],13.7 µM (active)
same,Potency,[17],54.4 µM (active)
same,Potency,[3],61 µM (active)
same,Potency,[18],0.768 µM (active)
same,Potency,[4],inactive
same,Potency,[5],inactive
same,Potency,[6],inactive
same,Potency,[7],inactive
same,outcome,[8],inactive
same,Potency,[9],inactive
same,Potency,[11],inactive
same,Potency,[12],inactive
same,Potency,[13],inactive
same,Potency,[14],inactive
same,Potency,[15],inactive
O=C1CCCc2c1cc1ccc3cccc4ccc2c1c34,Potency,[1],55.1 µM (active)
same,Potency,[16],inactive
same,Potency,[17],inactive
same,Potency,[18],8.74 µM (active)
same,Potency,[4],inactive
same,Potency,[5],inactive
same,Potency,[6],inactive
same,Potency,[7],inactive
same,outcome,[8],inactive
same,Potency,[9],inactive
same,outcome,[10],inactive
same,Potency,[11],inactive
same,Potency,[12],inactive
same,Potency,[13],inactive
same,Potency,[15],inactive
same,Potency,[19],22.2 µM (active)
CCCCCCCCOc1ccccc1C(=O)Nc1ccc(C(=O)OCC[N+](C)(CC)CC)cc1,Potency,[2],inactive
same,Potency,[16],23.7 µM (active)
same,Potency,[17],inactive
same,Potency,[3],inactive
same,Potency,[18],31.2 µM (active)
same,Potency,[4],inactive
same,Potency,[5],inactive
same,Potency,[6],inactive
same,Potency,[7],inactive
same,outcome,[8],inactive
same,Potency,[9],inactive
same,outcome,[10],inactive
same,Potency,[11],inactive
same,Potency,[12],inactive
same,Potency,[13],inactive
same,Potency,[14],inactive
same,Potency,[15],inactive
C[n+]1cc2c3c(ccc2c2ccc4cc5c(cc4c21)OCO5)OCO3,Potency,[2],inactive
same,Potency,[16],1.5 µM (active)
same,Potency,[17],11.9 µM (active)
same,Potency,[3],11.9 µM (active)
same,Potency,[18],8.41 µM (active)
same,Potency,[4],inactive
same,Potency,[5],inactive
same,Potency,[6],inactive
same,Potency,[7],inactive
same,outcome,[8],inactive
same,Potency,[9],inactive
same,outcome,[10],inactive
same,Potency,[11],inactive
same,Potency,[12],inactive
same,Potency,[13],inactive
same,Potency,[14],inactive
same,Potency,[15],inactive
O=C1c2c(O)ccc(Nc3ccc(CCO)cc3)c2C(=O)c2c([N+](=O)[O-])ccc(O)c21,Potency,[2],inactive
same,Potency,[16],inactive
same,Potency,[17],48.6 µM (active)
same,Potency,[3],inactive
same,Potency,[18],1.93 µM (active)
same,Potency,[4],inactive
same,Potency,[5],inactive
same,Potency,[6],inactive
same,Potency,[7],inactive
same,outcome,[8],inactive
same,Potency,[9],inactive
same,outcome,[10],inactive
same,Potency,[11],inactive
same,Potency,[12],inactive
same,Potency,[14],inactive
same,Potency,[15],inactive
same,Potency,[19],inactive
O=S1(=O)CC(Cl)(Cl)C(Cl)(Cl)C1,Potency,[2],4.86 µM (active)
same,Potency,[16],3.06 µM (active)
same,Potency,[17],24.3 µM (active)
same,Potency,[3],15.4 µM (active)
same,Potency,[18],12.2 µM (active)
same,Potency,[4],inactive
same,Potency,[5],inactive
same,Potency,[6],inactive
same,Potency,[7],inactive
same,outcome,[8],inactive
same,Potency,[9],inactive
same,outcome,[10],inactive
same,Potency,[11],inactive
same,Potency,[12],inactive
same,Potency,[13],inactive
same,Potency,[14],inactive
